The values below come from PubChem BioAssay (EPA / NIEHS).

In assay [1] the target is Hepatocyte nuclear factor 4-alpha (Homo sapiens) (UniProt P41235). The assay is described as follows: ATG_HNF4a_TRANS: Attagene TRANS-FACTORIAL HepG2 Assay for human Hepatocyte Nuclear Factor 4 alpha (HNF4a) (AID 2282982; active = hit-call score of the fitted dose curve at least 0.9, where 1 is the maximum). Particulars: HepG2 HNF4a transactivation reporter, mRNA readout. Put shortly: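 Transient MRTU transfection of HepG2, 24 h dosing. Readout: reporter mRNA via RT-PCR + capillary electrophoresis, fluorescence; activity fit upward relative to DMSO control.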
Chain of Hepatocyte nuclear factor 4-alpha (Homo sapiens) (P41235 whole entry, looked up): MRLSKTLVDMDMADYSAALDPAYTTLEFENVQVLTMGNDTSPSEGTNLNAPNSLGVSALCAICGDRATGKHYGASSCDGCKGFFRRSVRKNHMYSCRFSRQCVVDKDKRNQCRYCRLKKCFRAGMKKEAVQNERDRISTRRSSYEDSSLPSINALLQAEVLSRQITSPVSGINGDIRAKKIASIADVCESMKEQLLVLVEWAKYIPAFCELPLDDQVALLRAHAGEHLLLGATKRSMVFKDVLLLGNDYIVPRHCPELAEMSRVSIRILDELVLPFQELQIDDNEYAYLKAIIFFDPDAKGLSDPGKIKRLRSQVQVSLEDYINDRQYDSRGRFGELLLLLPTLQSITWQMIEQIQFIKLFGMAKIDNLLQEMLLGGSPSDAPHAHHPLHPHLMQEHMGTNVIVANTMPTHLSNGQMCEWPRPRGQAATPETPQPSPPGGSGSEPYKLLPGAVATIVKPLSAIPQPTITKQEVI

A short description of assay [2]: ATG_M_32_TRANS: Attagene TRANS-FACTORIAL HepG2 Assay for M32 Transcription Factor (Internal Marker) (AID 2282984; active = hit-call score of the fitted dose curve at least 0.9, where 1 is the maximum;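 also: transcript level of a background control reporter unit measured by RT-PCR and capillary electrophoresis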). Particulars: HepG2 Attagene TRANS M32 internal marker reporter. The method, boiled down:
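Read-out: fluorescent reporter cDNA fragments resolved by capillary electrophoresis after RT-PCR of total RNA. Transfected HepG2 cells were exposed to chemical for 24 h. Activity scored in the positive direction relative to DMSO.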

The target in assay [3] is Transcriptional activator Myb (Homo sapiens) (UniProt P10242). Put plainly: ATG_Myb_CIS: Attagene CIS-FACTORIAL HepG2 Assay for human Myeloblastosis (Myb) Proto-Oncogene Transcription Factor (AID 2282986). Particulars: HepG2 Attagene CIS-FACTORIAL Myb reporter transcription; actives raise or lower the signal. Put shortly:
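Endogenous transcription factor activity at a Myb-responsive cis element is reported in human liver HepG2 cells after 24 h chemical treatment. Reporter mRNA is detected by RT-PCR and capillary electrophoresis fluorescence, with DMSO as baseline.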

The target in assay [4] is Nuclear respiratory factor 1 (Homo sapiens) (UniProt Q16656). Put plainly: ATG_NRF1_CIS: Attagene CIS-FACTORIAL HepG2 Assay for human Nuclear Respiratory Factor 1 (NRF1) Orphan Gene (AID 2282987). The following applies: HepG2 NRF1 cis-element reporter, Attagene multiplex; actives raise or lower the signal. Put shortly:
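Human hepatoma HepG2 cells carrying transfected promoter-regulated reporter units were incubated with test chemicals for 24 h. Reporter transcripts were measured by RT-PCR plus capillary electrophoresis, and endpoints derived by bidirectional fitting with DMSO as baseline.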

A short description of assay [5]: ATG_NFI_CIS: Attagene CIS-FACTORIAL HepG2 Assay for human Nuclear Factor I (NFI) (AID 2282989). The following applies: HepG2 cis-regulatory reporter, NFI response element transcription; actives raise or lower the signal. The method, boiled down: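 Reporter transcription driven by endogenous transcription factors in HepG2 cells; 24 h treatment. Quantitation by labelled RT-PCR fragments on capillary electrophoresis, gain- or loss-of-signal relative to DMSO.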

The nature of assay [6]: ATG_M_06_TRANS: Attagene TRANS-FACTORIAL HepG2 Assay for M06 Transcription Factor (Internal Marker) (AID 2282983; active = hit-call score of the fitted dose curve at least 0.9, where 1 is the maximum;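 also: reporter transcript level by RT-PCR then capillary electrophoresis fluorescence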). Particulars: HepG2 Attagene TRANS M06 internal marker reporter. The method, boiled down: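 In this multiplexed HepG2 system, compounds are incubated 24 h with cells carrying GAL4-UAS reporter units. Reporter RNA is amplified and resolved by capillary electrophoresis, and induction is scored against DMSO.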

The target in assay [7] is Nuclear receptor subfamily 4 group A member 2 (Homo sapiens) (UniProt P43354). Put plainly: ATG_NURR1_TRANS: Attagene TRANS-FACTORIAL HepG2 Assay for human Nuclear Receptor Related Protein 1 (NURR1) (AID 2282985; active = hit-call score of the fitted dose curve at least 0.9, where 1 is the maximum). Particulars: HepG2 Attagene TRANS reporter, mRNA readout. Put shortly:
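Read-out: reporter mRNA induction by RT-PCR plus capillary electrophoresis with fluorescence detection, after 24 h dosing of transfected HepG2 cells. Exogenous NR-Gal4 chimera activity drives GAL4-UAS reporter; activity fitted upward versus DMSO.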

Results filed as inconclusive are left out. Active and inactive are the calls of the source. The calls were made as follows, unless noted: active = hit-call score of the fitted dose curve at least 0.9, where 1 is the maximum; inactive = score below 0.9.

Chain of Transcriptional activator Myb (Homo sapiens) (P10242 whole entry, looked up): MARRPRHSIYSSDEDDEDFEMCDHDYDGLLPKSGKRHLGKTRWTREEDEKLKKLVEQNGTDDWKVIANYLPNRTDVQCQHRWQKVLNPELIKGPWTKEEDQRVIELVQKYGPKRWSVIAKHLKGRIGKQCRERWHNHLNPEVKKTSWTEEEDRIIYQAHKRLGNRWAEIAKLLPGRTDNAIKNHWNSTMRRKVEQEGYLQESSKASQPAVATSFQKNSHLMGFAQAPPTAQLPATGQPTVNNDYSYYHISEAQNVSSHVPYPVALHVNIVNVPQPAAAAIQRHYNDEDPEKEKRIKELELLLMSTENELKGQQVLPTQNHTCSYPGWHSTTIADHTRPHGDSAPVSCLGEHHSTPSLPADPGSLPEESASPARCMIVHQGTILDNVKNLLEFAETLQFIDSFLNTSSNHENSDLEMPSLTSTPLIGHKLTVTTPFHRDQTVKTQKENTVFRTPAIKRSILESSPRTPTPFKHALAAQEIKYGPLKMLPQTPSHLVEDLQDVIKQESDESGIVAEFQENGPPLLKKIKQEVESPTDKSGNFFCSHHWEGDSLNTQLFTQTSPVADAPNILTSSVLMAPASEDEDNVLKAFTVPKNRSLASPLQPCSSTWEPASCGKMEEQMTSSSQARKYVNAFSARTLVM
Chain of Nuclear receptor subfamily 4 group A member 2 (Homo sapiens) (P43354 whole entry, looked up, the tested form may be a part): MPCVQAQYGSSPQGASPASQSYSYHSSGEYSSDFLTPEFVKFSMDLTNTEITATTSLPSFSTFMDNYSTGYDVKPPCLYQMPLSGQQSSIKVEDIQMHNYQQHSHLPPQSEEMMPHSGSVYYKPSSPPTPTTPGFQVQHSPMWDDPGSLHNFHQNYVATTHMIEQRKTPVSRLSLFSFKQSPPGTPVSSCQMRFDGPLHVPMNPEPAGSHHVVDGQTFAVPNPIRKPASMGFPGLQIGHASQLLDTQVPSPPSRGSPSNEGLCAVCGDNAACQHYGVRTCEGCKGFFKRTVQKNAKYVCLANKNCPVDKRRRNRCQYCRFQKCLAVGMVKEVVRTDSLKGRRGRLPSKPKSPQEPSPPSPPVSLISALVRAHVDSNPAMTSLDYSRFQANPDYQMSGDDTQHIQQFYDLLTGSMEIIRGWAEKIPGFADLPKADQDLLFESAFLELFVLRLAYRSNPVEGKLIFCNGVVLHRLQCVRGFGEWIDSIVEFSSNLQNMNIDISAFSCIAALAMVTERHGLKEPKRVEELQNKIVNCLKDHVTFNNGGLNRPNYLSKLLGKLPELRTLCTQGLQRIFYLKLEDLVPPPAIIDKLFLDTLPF
Chain of Nuclear respiratory factor 1 (Homo sapiens) (Q16656 whole entry, looked up): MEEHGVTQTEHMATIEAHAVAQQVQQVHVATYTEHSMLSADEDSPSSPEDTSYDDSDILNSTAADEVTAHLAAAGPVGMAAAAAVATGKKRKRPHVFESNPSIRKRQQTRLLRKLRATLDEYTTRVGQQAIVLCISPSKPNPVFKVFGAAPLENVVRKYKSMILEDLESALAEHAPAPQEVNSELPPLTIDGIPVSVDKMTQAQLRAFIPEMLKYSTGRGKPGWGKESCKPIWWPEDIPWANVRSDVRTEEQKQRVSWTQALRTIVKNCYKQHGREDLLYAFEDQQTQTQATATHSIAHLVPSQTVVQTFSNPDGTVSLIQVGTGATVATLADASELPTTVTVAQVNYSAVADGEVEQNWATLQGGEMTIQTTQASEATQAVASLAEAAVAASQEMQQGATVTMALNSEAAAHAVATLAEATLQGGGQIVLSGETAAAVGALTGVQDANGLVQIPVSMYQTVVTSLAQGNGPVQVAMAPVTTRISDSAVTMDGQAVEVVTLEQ

In the case of `COc1ccc(N=Nc2cc(C)c(N=Nc3ccc(S(=O)(=O)O)cc3)cc2OC)cc1`, the compound was called inactive in assay [1], in assay [2] and in assay [3]. Also, the AC50 in assay [4] is 71.8 µM (active); in assay [5], 149 µM (active).
Take `O=[N+]([O-])c1cccc(Cl)c1`: the compound was called inactive in assay [6], in assay [3] and in assay [5].
Take `CC1=CC[C@@]23C[C@@H]1C(C)(C)[C@@H]2CC[C@H]3C`: the call in assay [6], in assay [2], in assay [7], in assay [3], in assay [4] and in assay [5] was inactive.
With `CS(=O)(=O)OCCCCOS(C)(=O)=O`, the compound was called inactive in assay [6], in assay [2], in assay [3], in assay [4] and in assay [5].
Turning to `CCOc1ccc(NC(=O)CC(C)O)cc1` (stereo not given), the result in assay [1], in assay [3], in assay [4] and in assay [5] was inactive.
`Cc1ccc2c(c1)C(=O)OC2=O`: the compound was called inactive in assay [1], in assay [2], in assay [3], in assay [4] and in assay [5].
In the case of `CCCCC(CC)(CO)CO`, the outcome in assay [3], in assay [4] and in assay [5] was inactive.
In the case of `CCCN(CCC)S(=O)(=O)c1ccc(C(=O)O)cc1`, the call in assay [1], in assay [2], in assay [3], in assay [4] and in assay [5] was inactive.
On to `CC1CC(O)CC(C)(C)C1` (stereo not given), for which the compound was classed as inactive in assay [2], in assay [3], in assay [4] and in assay [5].
Turning to `Cc1ccc(-c2ccccc2)cc1`, the call in assay [6], in assay [3], in assay [4] and in assay [5] was inactive.
With `Cc1ccc(OC(=O)c2ccccc2O)cc1`, the compound was called inactive in assay [6], in assay [2], in assay [7], in assay [3] and in assay [4].
With `CCCCCCCC/C=C\CCCCCCCC(=O)OCC`, the compound was classed as inactive in assay [3], in assay [4] and in assay [5].
In the case of `CCCCOCC`, the compound was called inactive in assay [7], in assay [3], in assay [4] and in assay [5].
As to `COCCc1ccc(OCC(O)CNC(C)C)cc1` (stereo not given), the outcome in assay [2], in assay [3], in assay [4] and in assay [5] was inactive.
Turning to `CCCCC1(COC(=O)CCC(=O)O)C(=O)N(c2ccccc2)N(c2ccccc2)C1=O`, the outcome in assay [6], in assay [3], in assay [4] and in assay [5] was inactive.
For `CCCCCCCCCC(=O)OC`, the call in assay [1], in assay [3], in assay [4] and in assay [5] was inactive.
Consider `CC(C)OCCO`, for which the call in assay [6], in assay [7], in assay [3], in assay [4] and in assay [5] was inactive.
Take `CC(C)CCOC(=O)c1ccccc1`: the outcome in assay [2], in assay [3], in assay [4] and in assay [5] was inactive.
Turning to `CS(C)=O`, the call in assay [1] and in assay [3] was inactive.
In the case of `C=C[Si]1(C)O[Si](C)(C=C)O[Si](C)(C=C)O[Si](C)(C=C)O1` (stereo not given), the outcome in assay [3] and in assay [4] was inactive.
`CCCCC(CC)COC(C)=O` (stereo not given): the call in assay [1], in assay [3], in assay [4] and in assay [5] was inactive.
As for `COc1ccc(N)c([N+](=O)[O-])c1`, the outcome in assay [6], in assay [7], in assay [3], in assay [4] and in assay [5] was inactive.
As for `CCCOC(=O)c1c(Cl)c(Cl)c(Cl)c(Cl)c1C(=O)OCCC`, the outcome in assay [6], in assay [2], in assay [7] and in assay [3] was inactive. The results for the AC50 in assay [4] and in assay [5] were 146 µM (active) and 156 µM (active), respectively.
For `CCC(=O)O[C@@H]1C[C@H]2CC[C@]1(C)C2(C)C`, the call in assay [2], in assay [3], in assay [4] and in assay [5] was inactive.
With `CCCCCCCC(=O)OCC(O)CO` (stereo not given), the result in assay [1], in assay [7], in assay [3], in assay [4] and in assay [5] was inactive.
`CC(C)(C)c1ccc(C(=O)O)cc1`: the outcome in assay [3], in assay [4] and in assay [5] was inactive.
As for `O=Cc1ccccc1S(=O)(=O)O`, the compound was called inactive in assay [6], in assay [7], in assay [3] and in assay [5].
For the compound `CC(=O)c1ccccn1`, the compound was called inactive in assay [6], in assay [7], in assay [3], in assay [4] and in assay [5].
As for `CCOC(=O)C1OC1c1ccccc1` (stereo not given), the call in assay [6], in assay [2], in assay [7], in assay [3], in assay [4] and in assay [5] was inactive.
Regarding `CC(C)(CO)[C@@H](O)C(=O)NCCC(=O)O`, the call in assay [6], in assay [2], in assay [7], in assay [3] and in assay [4] was inactive.
On to `Cc1cccc(Nc2ccccc2)c1`, for which the call in assay [6], in assay [4] and in assay [5] was inactive. Besides, the AC50 in assay [3] was 170 µM (active).
For the compound `Brc1ccc(Br)c(Br)c1`, the outcome in assay [2], in assay [3], in assay [4] and in assay [5] was inactive.
As to `OC[C@H]1O[C@@H]2O[C@H]3[C@H](O)[C@@H](O)[C@@H](O[C@H]4[C@H](O)[C@@H](O)[C@@H](O[C@H]5[C@H](O)[C@@H](O)[C@@H](O[C@H]6[C@H](O)[C@@H](O)[C@@H](O[C@H]7[C@H](O)[C@@H](O)[C@@H](O[C@H]8[C@H](O)[C@@H](O)[C@@H](O[C@H]9[C@H](O)[C@@H](O)[C@@H](O[C@H]1[C@H](O)[C@H]2O)O[C@@H]9CO)O[C@@H]8CO)O[C@@H]7CO)O[C@@H]6CO)O[C@@H]5CO)O[C@@H]4CO)O[C@@H]3CO`, the compound was classed as inactive in assay [1], in assay [3] and in assay [4].
For `CCCC(=O)OCCc1ccccc1`, the compound was classed as inactive in assay [6], in assay [7], in assay [3], in assay [4] and in assay [5].
On to `Cc1c(Cl)cccc1[N+](=O)[O-]`, for which the call in assay [1], in assay [3], in assay [4] and in assay [5] was inactive.
As for `O=C(O)c1cccnc1C(=O)O`, the result in assay [1], in assay [2], in assay [3], in assay [4] and in assay [5] was inactive.
Consider `OCCCCC(O)CO` (stereo not given), for which the result in assay [6], in assay [3], in assay [4] and in assay [5] was inactive.
As to `CN(C)C(=O)Nc1ccc(Oc2ccc(Cl)cc2)cc1`, the compound was called inactive in assay [6], in assay [2], in assay [7], in assay [3] and in assay [4].
`CCCSc1ccc2nc(NC(=O)OC)[nH]c2c1`: the outcome in assay [6], in assay [2], in assay [3], in assay [4] and in assay [5] was inactive.
Turning to `CC(C)CCCCCCc1ccc(OCCOCCO)cc1`, the compound was called inactive in assay [6], in assay [3] and in assay [5].
